Screens (PubChem BioAssay)
SW480 rerep: induces DNA re-replication in SW480 colon adenocarcinoma cells. SW480 DNA re-replication, Hoechst DNA content imaging, 48 h. hit rate 1.8% among 340,000. AID 624297. Potency, µM (doses to about 46.1 µM), without a hit: at the highest dose re-replication activation, hits mostly activators; further: % of control where 0% means no effect; nearly all actives have a fitted effect of over 55% in size
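Quantitative HTS format with DMSO vehicle controls; 48 hr drug incubation at 37 C, then 40 min Hoechst staining and scanning imager measurement at 405 nm excitation.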
HT1080-NT tox: kills 2HG-producing HT-1080-NT fibrosarcoma cells | hit rate 1.6% among 360,000 | Potency, µM (highest dose often 46.1 µM), for the others: at the top dose activity, negative = less viability, hits mostly cytotoxic | HT-1080-NT fibrosarcoma viability, CellTiter-Glo ATP luminescence, 48 h | AID 686970;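 further: NT is the 2HG producing partner of a matched IDH1 knockdown line; 0% = DMSO-treated cells and -100% = media-only wells without cells; nearly all actives have a fitted effect of over 55% in size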
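Viability by CellTiter-Glo luminescence after 48 h compound exposure at 37C of HT-1080-NT cells (750/well, RPMI, 5% FBS). % activity scaled between DMSO wells and medium-only wells, then curve-fitted and categorized by curve class.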
KB-V1 cytotox: KB-V1 MDR subline cytotoxicity | KB-V1 MDR cells viability, CellTiter-Glo, 72 h | Potency, µM (highest dose often 46.1 µM), actives largely listed as cytotoxic | AID 1347076 | hit rate 3.4% among 400,000; further: on the % scale 0 is the no-effect control and ±100 the full control effect; nearly all actives have a fitted effect of over 60% in size
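Readout: CellTiter-Glo luminescence, 10 min after addition. Cells: KB-V1 MDR subline, 72 h at 37 degrees C with compound. Analysis: corrected, normalized data fitted to concentration-effect curves.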
HT1080 IDH1KD tx: toxicity to HT-1080 IDH1 knockdown cells (counter line). Potency, µM (doses to about 46.1 µM), for the others: at the highest dose activity, negative = toxicity, hits mostly cytotoxic. HT-1080 IDH1 knockdown viability, ATP luminescence, 48 h. AID 686971. hit rate 2% among 360,000;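 further: 0% = DMSO wells and -100% = cell-free medium wells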
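IDH1KD HT-1080 cells, 750/well, RPMI + 5% FBS; compound pinned after 2 h settling; 48 h, 37 °C; CellTiter-Glo luminescence; % activity normalised to DMSO and no-cell wells; curves fitted, classed by r2 and efficacy.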
MCF10A rereplic: DNA re-replication induction in MCF 10a cells. MCF 10A DNA re-replication, Hoechst nuclear intensity, 48 h. Potency, µM (top dose mostly 46.1 µM), without a hit: at the top dose activity, positive = re-replication, usual class: activators. hit rate 2.9% among 350,000. AID 624296; further: % of control where 0% means no effect; nearly all actives have a fitted effect of over 50% in size
KB-3-1 tox: kills parental KB-3-1 adenocarcinoma cells | hit rate 1.4% among 400,000 | AID 1347075 | KB-3-1 viability, CellTiter-Glo ATP luminescence, 72 h | Potency, µM (titrated, usually from 46.1 µM), most hits filed as cytotoxic; further: on the % scale 0 is the no-effect control and ±100 the full control effect; nearly all actives have a fitted effect of over 60% in size
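Cytotoxicity measured as CellTiter-Glo luminescence after 72 h at 37 C. Compound titrations were pinned onto drug-naive KB-3-1 parental adenocarcinoma cells grown in DMEM with 10% FBS, and normalized data fitted to concentration-response curves.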
* hit, by the source's call; i = inactive; ? = inconclusive; . = no result shown; [ ] = dose if it differs, or a comment. Rows were chosen to be rich in hits. Some 7.9% of all compounds tested hit in one or more screens of this group. The call rests on the fitted dose curve; in most records, active means well fitted curve in the direction sought with a large enough effect; inconclusive means small, poorly fitted or top-dose-only effect, or another doubt; inactive means no such curve, though single readings can be large; an effect the other way counts as inactive or inconclusive. Potency means the concentration at half of the fitted maximal effect.

SMILES | SW480 rerep | HT1080-NT tox | KB-V1 cytotox | HT1080 IDH1KD tx | MCF10A rereplic | KB-3-1 tox
CSc1ccc(Cn2c(C)c(C(=O)NCc3cccc(Cl)c3)sc2=O)cc1 | . | -17.0% | 9.2µM* | ? | . | i
CC(=O)c1ccc(N2CCN(C(=O)c3ccc(Cn4c(=O)[nH]c5ccccc5c4=O)cc3)CC2)cc1 | . | . | i | . | . | i
Cc1ccc(NC(=O)C(C)N2CCN(C)CC2)cc1S(=O)(=O)N1CCOCC1 (centres undefined) | 0.9% | 6.4% | ? | 0.3% | 0.5% | i
O=C(CCNC(=O)c1ccc(Cl)cc1)Nc1ccc(S(=O)(=O)N2CCCCC2)cc1 | -5.7% | -0.5% | i | -14.9% | 28.2% | i
NC(N)=NN=C(c1ccc(F)cc1)c1ccc(C(F)(F)F)cc1 | 6.51µM* | 2.91µM* | ? | 7.31µM* | ? | 3.66µM*
Cc1ccc(NC(=O)c2ccc(S(=O)(=O)N3CCCC3)cc2)cc1 | 0.3% | -2.9% | 23.1µM* | -16.4% | 15.1% | i
Cc1cc(NC(=O)NC(=O)c2ccccc2NC(=O)CN(C)C)ccc1Oc1ncc(Br)cn1 | 6.51µM* | ? | 2.06µM* | ? | 14.6µM* | 2.91µM*
COc1ccc(C(=O)Nc2nc3c(s2)CCCC3)cc1S(=O)(=O)N1CCCc2ccccc21 | ? | -4.1% | 5.17µM* | ? | ? | ?
CCCN1C(=O)/C(=C\c2ccncc2)SC1=Nc1ccccc1 | -9.0% | -11.3% | ? | -13.1% | ? | i
COc1cc2nc(N3CCCCC3)nc(NC3CCN(C)CC3)c2cc1OC | . | 20µM* | . | 11.2µM* | . | .
CCCCCn1cnc2c(sc3nc4c(cc32)CSC(C)(C)C4)c1=O | -74.6% | -9.1% | 14.6µM* | -2.3% | -51.0% | i
CC(C)N(c1ccccc1)c1ccc(NC(=S)NCCN(C)C)cc1 | ? | 16.4µM* | i | 20.6µM* | ? | ?
CCc1nc2c(OCc3ccc(F)cc3)cccn2c1N(C)C(=O)COc1ccccc1 | . | ? | 6.51µM* | ? | . | 23.1µM*
CCN1CCN(S(=O)(=O)c2ccc(Cl)c(C(=O)NC3CCCCC3)c2)CC1 | -0.8% | 9.5% | i | 10.1% | 1.5% | i
CC(=O)c1cnc2n(c1=O)CCS2 | 13µM* | -8.3% | i | 0.1% | -16.8% | i
Cn1c(=O)n(C)c2cc(N3CCCCC3)c(NC(=O)c3ccc(Cl)cc3)cc21 | . | . | ? | . | . | i
O=C(NNc1ccccc1)c1ccccc1 | -3.3% | ? | ? | -17.5% | ? | i
CC(/C=C/c1ccccc1F)=N\NC(=O)c1ccccc1 | -0.2% | -23.2% | ? | ? | 12.2% | ?
CCOc1ccc2nc(-c3ccccc3)[nH]c2c1 | 18.4µM* | 8.2µM* | i | 9.2µM* | 5.17µM* | ?
COc1ccc(-n2cnnc2SCC(=O)NC2CC2)cc1 | . | -0.7% | i | 4.8% | . | i
Cc1ccc(C)c(S(=O)(=O)N2CCCC2CNC(=O)C(=O)NC2CCCCCC2)c1 (centres undefined) | 0.4% | 7.8% | i | 12.0% | 27.9% | i
Cc1ccc2c(c1)C1CN(C)CCC1N2Sc1ccccc1[N+](=O)[O-] (centres undefined) | ? | 16.4µM* | i | ? | ? | i
CN1CCc2c(sc(NC(=O)CS(=O)(=O)c3ccccc3)c2C(N)=O)C1 | -380.6% | 2.1% | i | 15.4% | -14.5% | i
CC1CC(C)CN(c2ccc(-n3cnnn3)cc2[N+](=O)[O-])C1 (centres undefined) | 1.7% | -5.5% | ? | -9.0% | -2.4% | 5.17µM*
C[C@@H]1Cc2[nH][nH]c(=O)c2[C@H](C)O1 | . | 24.7% | ? | 9.8% | . | i
SMILES | SW480 rerep | HT1080-NT tox | KB-V1 cytotox | HT1080 IDH1KD tx | MCF10A rereplic | KB-3-1 tox
CCOc1cc2[nH]c(=O)n(Cc3ccc(C(=O)N4CCN(c5ccccc5)CC4)cc3)c(=O)c2cc1OCC | . | . | i | . | . | i
C=CCN1/C(=C(\C#N)C2=NS(=O)(=O)c3ccccc32)N(C)c2ccccc21 | ? | 12.6µM* | i | 7.08µM* | 1.9% | i
COc1ccc(NS(=O)(=O)c2cc(NC(=O)c3sccc3C)ccc2N2CCOCC2)cc1 | ? | ? | i | -5.3% | ? | 7.31µM*
COCCCNC(=O)C(C#N)c1nc2ccccc2nc1N1CCCC1 (centres undefined) | -1.4%[9.22 µM] | 4.7% | i | 9.6% | 4.4% | i
Cc1ccccc1CS(=O)(=O)CCC(=O)NCCN1CCN(c2cccc(Cl)c2)CC1 | -124.3% | -1.0% | 10.3µM* | -2.9% | 0.4% | i
CCCOc1ccc2cc(C(=O)NCc3ccccc3)c(=O)oc2c1 | 4.8% | -14.0% | i | 4.4% | 23.1µM* | i
O=C(/C=C/c1cccs1)c1ccc(N2CCOCC2)cc1 | 4.0% | 1.0% | i | 2.3% | ? | i
O=C(NCCc1ccc(F)cc1)C(=O)NCC1CCCN1S(=O)(=O)c1ccccc1 (centres undefined) | ? | -19.2% | 5.8µM* | ? | ? | 18.4µM*
CCOC(=O)C1CCCN(C(=O)c2ccc3ncsc3c2)C1 (centres undefined) | -3.1% | 0.0% | . | -6.8% | -0.6% | .
CCCCCCOC(=O)C(C#N)c1nc2ccccc2nc1N1CCN(CC)CC1 (centres undefined) | 17.4% | 16.4µM* | ? | 23.1µM* | ? | ?
Cc1nn(C)c(C)c1N1C(=O)c2cccc3c(Br)ccc(c23)C1=O | ? | 23.1µM* | i | ? | 26.9% | ?
CCCCCOC(=O)c1[nH]c2c(c1C)C(=O)CC(c1ccco1)C2 (centres undefined) | 0.116µM* | 0.103µM* | 0.0082µM* | 0.0164µM* | ? | ?
COc1ccc(-c2nc(C(=O)Nc3cccc(C(C)=O)c3)nn2-c2ccccc2Cl)cc1 | . | . | i | . | . | i
COCCCN1C(=O)C(CC(=O)NCc2cccs2)CC(C(=O)N2CCCCCC2)=C1C (centres undefined) | . | 12.7% | i | 1.0% | . | .
CCOC(=O)C1CCCN(CC(=O)N(C)c2c(N)n(Cc3ccccc3)c(=O)[nH]c2=O)C1 (centres undefined) | -24.2% | -1.8% | i | 1.2% | 6.2% | i
CC(C)c1onc(C(=O)Nc2ccc3c(c2)OCO3)c1[N+](=O)[O-] | -6.8% | -4.2% | i | 0.0% | 9.7% | i
CN(c1ccccc1)S(=O)(=O)c1cc(C(=O)OCC(=O)c2c(N)n(C)c(=O)n(C)c2=O)ccc1Cl | -5.9% | -7.7% | 16.4µM* | -1.0% | 3.4% | i
CCNc1nc(C23CC4CC(CC(C4)C2)C3)cs1 | ? | -15.4% | i | -22.7% | 23.1µM* | i
